Data from PubChem BioAssay.
Active and inactive are the calls of the source.

Tests used:
[1] = binders of probe aFSTL3 on microarray, primary screen, stem cell growth factor project, biochemical, small-molecule microarray, fluorescence 635/667 (AID 1064); settings: higher = more signal;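 also: measures binding of the biotinylated anti-FSTL3 antibody to printed compounds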
[2] = binders from COS7 lysate, DM2A8 probe, primary screen, torsin A project, cell lysate, small-molecule microarray, fluorescence 635/667 (AID 1065); settings: higher = more signal, COS7 lysate expressing mutant human TOR1A
[3] = binders of probe aFGF2 on microarray, primary screen, stem cell growth factor project, biochemical, small-molecule microarray, fluorescence 635/667 (AID 1067); settings: higher = more signal;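 also: measures binding of biotinylated aFGF2 protein to printed compounds on slides; z-score merges feature fluorescence and signal-to-noise across triplicate slides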
[4] = binders of probe aFGF10 on microarray, primary screen, stem cell growth factor project, biochemical, small-molecule microarray, fluorescence 635/667 (AID 1071); settings: higher = more signal;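 also: score merges 667 nm spot intensity and signal to noise from triplicate slides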
[5] = target: Neurogenic locus notch homolog protein 2 (Homo sapiens) (UniProt Q04721); assay: Notch2 binders on small-molecule microarrays, primary screen, biochemical, small-molecule microarray, 635 nm fluorescence, stem cell growth factors (AID 1073); settings: Notch2 binding, higher = more signal
Neurogenic locus notch homolog protein 2 (Homo sapiens), sequence (Q04721 whole entry, looked up, canonical isoform): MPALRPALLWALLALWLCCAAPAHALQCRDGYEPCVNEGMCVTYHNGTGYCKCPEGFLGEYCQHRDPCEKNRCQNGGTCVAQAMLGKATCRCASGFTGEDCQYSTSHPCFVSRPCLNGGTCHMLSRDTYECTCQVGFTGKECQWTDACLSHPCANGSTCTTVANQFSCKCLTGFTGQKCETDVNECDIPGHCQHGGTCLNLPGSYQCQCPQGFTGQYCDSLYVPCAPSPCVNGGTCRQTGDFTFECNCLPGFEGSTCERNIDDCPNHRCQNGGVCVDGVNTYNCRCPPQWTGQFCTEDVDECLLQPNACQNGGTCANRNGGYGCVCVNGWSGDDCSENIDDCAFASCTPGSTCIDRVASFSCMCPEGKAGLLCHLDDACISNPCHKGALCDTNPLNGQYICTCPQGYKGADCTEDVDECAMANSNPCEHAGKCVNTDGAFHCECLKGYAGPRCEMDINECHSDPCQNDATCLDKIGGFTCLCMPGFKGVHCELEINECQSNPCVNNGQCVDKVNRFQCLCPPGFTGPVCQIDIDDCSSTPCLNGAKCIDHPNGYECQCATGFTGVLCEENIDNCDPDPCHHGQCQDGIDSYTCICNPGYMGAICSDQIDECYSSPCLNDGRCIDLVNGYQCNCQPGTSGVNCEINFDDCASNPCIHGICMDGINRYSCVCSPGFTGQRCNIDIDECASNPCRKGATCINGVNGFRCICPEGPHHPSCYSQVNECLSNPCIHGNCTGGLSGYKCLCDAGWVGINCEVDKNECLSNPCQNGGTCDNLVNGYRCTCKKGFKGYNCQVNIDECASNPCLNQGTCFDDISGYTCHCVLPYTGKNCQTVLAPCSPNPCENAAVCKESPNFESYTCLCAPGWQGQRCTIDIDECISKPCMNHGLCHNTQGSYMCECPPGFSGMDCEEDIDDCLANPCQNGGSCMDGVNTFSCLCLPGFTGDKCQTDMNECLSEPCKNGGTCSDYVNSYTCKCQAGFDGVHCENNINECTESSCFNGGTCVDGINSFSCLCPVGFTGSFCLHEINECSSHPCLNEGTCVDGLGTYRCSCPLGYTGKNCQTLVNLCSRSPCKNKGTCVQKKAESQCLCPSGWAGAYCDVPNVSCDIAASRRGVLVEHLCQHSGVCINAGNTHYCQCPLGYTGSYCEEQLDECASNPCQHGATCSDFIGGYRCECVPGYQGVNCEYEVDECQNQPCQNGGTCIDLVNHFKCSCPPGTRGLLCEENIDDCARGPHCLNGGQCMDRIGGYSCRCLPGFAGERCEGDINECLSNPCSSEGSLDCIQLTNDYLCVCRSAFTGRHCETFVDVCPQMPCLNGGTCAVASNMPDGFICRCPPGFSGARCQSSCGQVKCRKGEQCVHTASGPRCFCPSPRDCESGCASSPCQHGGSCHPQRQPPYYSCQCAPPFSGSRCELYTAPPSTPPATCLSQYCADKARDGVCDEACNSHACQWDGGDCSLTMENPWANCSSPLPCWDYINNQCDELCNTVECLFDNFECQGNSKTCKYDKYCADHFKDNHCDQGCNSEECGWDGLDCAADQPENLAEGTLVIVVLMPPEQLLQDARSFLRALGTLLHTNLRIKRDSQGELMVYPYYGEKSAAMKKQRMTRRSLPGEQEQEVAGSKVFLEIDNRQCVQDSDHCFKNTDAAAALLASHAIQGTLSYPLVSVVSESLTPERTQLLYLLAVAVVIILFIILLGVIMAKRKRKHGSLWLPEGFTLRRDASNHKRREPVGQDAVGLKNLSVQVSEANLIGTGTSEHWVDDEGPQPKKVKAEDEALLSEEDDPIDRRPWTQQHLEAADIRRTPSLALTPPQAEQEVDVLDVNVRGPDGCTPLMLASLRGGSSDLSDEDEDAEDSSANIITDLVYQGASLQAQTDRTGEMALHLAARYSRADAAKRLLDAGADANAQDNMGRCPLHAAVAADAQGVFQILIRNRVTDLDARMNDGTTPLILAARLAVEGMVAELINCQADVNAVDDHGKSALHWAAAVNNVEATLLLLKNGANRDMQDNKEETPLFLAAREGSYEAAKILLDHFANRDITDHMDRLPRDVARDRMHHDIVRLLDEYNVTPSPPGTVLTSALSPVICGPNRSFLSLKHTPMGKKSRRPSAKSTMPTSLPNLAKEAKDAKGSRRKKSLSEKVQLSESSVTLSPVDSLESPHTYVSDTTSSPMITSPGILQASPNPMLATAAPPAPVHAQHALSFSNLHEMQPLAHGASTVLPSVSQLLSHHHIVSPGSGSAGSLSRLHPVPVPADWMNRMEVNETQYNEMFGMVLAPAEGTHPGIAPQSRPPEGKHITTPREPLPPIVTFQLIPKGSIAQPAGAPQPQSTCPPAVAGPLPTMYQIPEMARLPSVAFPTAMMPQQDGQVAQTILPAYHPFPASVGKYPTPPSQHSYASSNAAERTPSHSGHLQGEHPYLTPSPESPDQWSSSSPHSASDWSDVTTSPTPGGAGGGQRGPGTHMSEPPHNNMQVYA

[6] = target: Pro-neuregulin-1, membrane-bound isoform (Homo sapiens) (UniProt Q02297); assay: NRG1 binders on small-molecule microarrays, primary screen, psychiatric disease protein project, biochemical, small-molecule microarray, fluorescence 635/667 (AID 1075); settings: NRG1 binding, 635 nm fluorescence, higher = more signal;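 also: score combines 667 nm spot fluorescence with signal to noise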
[7] = test system: Neuregulin-1 EGF-like domain; assay: binders of neuregulin-1 EGF-like domain, primary screen, biochemical, small-molecule microarray, 635 nm fluorescence (AID 1081); settings: small-molecule microarray binding, higher = more signal;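 also: binding of the protein to compounds printed on small-molecule microarray slides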
[8] = FRG1 promoter luciferase signal modulators, primary screen, FRG1 inhibition for FSHD, cell-based, C2C12 myotubes, firefly/Renilla luciferase, luminescence (AID 1084); settings: higher = more signal, called active from +8 up or from −8 down
[9] = binders of probe aFST on microarray, primary screen, stem cell growth factor project, biochemical, small-molecule microarray, fluorescence 635/667 (AID 1086); settings: higher = more signal;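 also: score merges 667 nm fluorescence with signal-to-noise of each printed compound spot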
[10] = binders of probe aHhip on microarray, primary screen, stem cell growth factor project, biochemical, small-molecule microarray, fluorescence 635/667 (AID 1087); settings: higher = more signal;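 also: score merges spot fluorescence at 667nm with spot signal to noise ratio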
[11] = test system: PRMT1 (protein arginine N-methyltransferase 1); assay: PRMT1 binders on small-molecule microarrays, primary screen, biochemical, small-molecule microarray, 635 nm fluorescence (AID 1088); settings: small-molecule microarray binding, higher = more signal;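 also: binding of Prmt1 protein to compounds spotted on small-molecule microarray slides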
[12] = yeast growth modulation, basal conditions, primary screen, YJM789 clinical isolate, OD600, 24 h (AID 1089);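 also: growth of clinical yeast isolate S. cerevisiae YJM 789 seeded 1000 cells per well; test concentration not given here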; settings: S. cerevisiae YJM789 growth, higher = more signal, called active from +8 up or from −8 down
[13] = fission yeast growth modulation, primary screen, strain 972, OD600, 24 h, no modulator (AID 1090);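 also: basal condition with compound alone and no growth modifier present; test concentration not given here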; settings: S. pombe 972 growth, higher = more signal, called active from +8 up or from −8 down
[14] = S. cerevisiae growth modulation with rapamycin, primary screen, strain BY4716, OD600, 96 h (AID 1091); settings: higher = more signal, called active from +8 up or from −8 down; also: test concentration not given here
[15] = target: Torsin-1A-interacting protein 2 (Homo sapiens) (UniProt Q8NFQ8); assay: LULL1 binders on small-molecule microarray, primary screen, cell lysate, human LULL1 lysate, 635/667 nm fluorescence (AID 1092); settings: hLULL1 lysate binding, 635 nm fluorescence, higher = more signal;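 also: probe is lysate of COS7 cells overexpressing human LULL1; score merges per-feature 667 nm fluorescence with signal-to-noise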
[16] = E. coli growth modulation, two-sided OD650, primary screen, E. coli filamentation project, strain DRC41, 24 h (AID 1093); settings: OD650, 24 h, higher = more signal, called active from +8 up or from −8 down;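 also: MC1000 strain lacking acrAB efflux and sulA so SOS filamentation is blocked; test concentration not given here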
[17] = small-molecule microarray binders of probe aLefty2, primary screen, biochemical, biotinylated probe, 635/667 nm fluorescence (AID 1094); settings: higher = more signal;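 also: score merges spot fluorescence near 667 nm with spot signal-to-noise ratio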
[18] = test system: Noggin (protein binding on small-molecule microarray); assay: Noggin binders on small-molecule microarray, primary screen, biochemical, 635/667 nm fluorescence (AID 1095); settings: 635 nm fluorescence, higher = more signal;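 also: score merges 667 nm feature fluorescence with signal to noise over triplicate slides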
[19] = target: Neurogenic locus notch homolog protein 3 (Homo sapiens) (UniProt Q9UM47); assay: NOTCH3 binders on small-molecule microarray, primary screen, biochemical, 635/667 nm fluorescence (AID 1096); settings: NOTCH3 binding, 635 nm fluorescence, higher = more signal
Neurogenic locus notch homolog protein 3 (Homo sapiens), sequence (Q9UM47 whole entry, looked up): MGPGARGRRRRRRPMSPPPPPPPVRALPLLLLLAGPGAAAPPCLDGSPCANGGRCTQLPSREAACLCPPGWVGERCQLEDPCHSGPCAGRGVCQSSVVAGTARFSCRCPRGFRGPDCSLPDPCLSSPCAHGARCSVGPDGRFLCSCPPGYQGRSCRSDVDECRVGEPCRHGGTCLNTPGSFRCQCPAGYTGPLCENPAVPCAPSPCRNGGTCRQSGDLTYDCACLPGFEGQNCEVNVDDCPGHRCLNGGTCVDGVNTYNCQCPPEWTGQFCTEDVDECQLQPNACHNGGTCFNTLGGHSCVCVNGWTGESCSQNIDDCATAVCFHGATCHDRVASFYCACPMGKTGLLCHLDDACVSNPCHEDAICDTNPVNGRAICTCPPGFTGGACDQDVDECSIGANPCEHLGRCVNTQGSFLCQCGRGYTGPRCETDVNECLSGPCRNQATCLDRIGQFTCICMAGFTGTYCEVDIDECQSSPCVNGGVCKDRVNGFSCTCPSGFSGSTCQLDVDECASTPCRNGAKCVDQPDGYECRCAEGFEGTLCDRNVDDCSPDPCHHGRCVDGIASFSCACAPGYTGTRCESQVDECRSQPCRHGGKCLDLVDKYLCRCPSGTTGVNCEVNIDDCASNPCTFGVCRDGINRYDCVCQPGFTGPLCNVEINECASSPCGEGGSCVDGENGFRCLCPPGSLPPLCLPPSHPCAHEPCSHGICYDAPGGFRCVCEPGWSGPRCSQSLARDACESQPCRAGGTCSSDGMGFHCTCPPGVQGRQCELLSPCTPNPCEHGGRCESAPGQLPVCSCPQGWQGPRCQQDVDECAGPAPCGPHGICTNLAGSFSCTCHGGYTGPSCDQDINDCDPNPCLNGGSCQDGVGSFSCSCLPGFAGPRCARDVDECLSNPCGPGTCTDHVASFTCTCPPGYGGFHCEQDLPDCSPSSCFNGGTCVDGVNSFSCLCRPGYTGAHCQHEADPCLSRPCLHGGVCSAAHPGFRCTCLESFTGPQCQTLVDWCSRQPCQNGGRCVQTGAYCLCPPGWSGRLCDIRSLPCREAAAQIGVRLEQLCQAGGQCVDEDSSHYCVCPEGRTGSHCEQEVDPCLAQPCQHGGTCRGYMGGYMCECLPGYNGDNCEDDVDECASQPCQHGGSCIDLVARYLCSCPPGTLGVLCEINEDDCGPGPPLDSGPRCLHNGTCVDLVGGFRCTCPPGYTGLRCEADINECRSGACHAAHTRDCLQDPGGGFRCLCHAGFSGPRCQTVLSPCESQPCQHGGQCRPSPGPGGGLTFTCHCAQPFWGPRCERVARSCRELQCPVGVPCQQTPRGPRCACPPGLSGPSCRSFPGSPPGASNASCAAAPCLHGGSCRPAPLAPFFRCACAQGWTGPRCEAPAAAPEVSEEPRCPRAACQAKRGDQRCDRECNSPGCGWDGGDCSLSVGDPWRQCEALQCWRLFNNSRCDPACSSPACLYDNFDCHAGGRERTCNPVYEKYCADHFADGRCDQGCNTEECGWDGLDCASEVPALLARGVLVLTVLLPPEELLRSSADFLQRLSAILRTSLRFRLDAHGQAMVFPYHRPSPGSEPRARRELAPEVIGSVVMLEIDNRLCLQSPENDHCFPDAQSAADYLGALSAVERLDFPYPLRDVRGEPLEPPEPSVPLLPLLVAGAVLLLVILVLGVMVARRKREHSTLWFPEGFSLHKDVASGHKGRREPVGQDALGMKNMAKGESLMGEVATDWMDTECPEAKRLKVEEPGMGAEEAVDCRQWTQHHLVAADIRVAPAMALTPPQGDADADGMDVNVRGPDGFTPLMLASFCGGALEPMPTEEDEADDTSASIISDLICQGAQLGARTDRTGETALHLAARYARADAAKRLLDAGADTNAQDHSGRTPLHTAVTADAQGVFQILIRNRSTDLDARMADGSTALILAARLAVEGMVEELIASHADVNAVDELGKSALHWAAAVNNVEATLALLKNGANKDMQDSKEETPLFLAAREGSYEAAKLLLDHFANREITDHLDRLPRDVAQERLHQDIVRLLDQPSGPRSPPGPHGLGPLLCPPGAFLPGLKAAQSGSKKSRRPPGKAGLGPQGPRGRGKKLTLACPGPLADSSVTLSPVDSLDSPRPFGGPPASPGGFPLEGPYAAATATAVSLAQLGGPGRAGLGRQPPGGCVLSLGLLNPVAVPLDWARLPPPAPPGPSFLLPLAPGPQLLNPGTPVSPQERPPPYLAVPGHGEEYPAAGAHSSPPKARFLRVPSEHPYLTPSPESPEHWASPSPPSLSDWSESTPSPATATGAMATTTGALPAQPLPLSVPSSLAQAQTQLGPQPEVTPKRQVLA

[20] = small-molecule microarray binders of probe aEGFR, primary screen, biochemical, biotinylated probe, 635/667 nm fluorescence (AID 1097); settings: higher = more signal;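 also: probe is a biotinylated anti-EGFR antibody binding compounds printed on slides; score combines fluorescence near 667 nm and signal to noise of each spot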

## COC(=O)c1c(CC[C@@H](CO)NC(=O)N[C@H](Cn2cc(-c3cncn3C)nn2)C(C)C)oc(C(C)=O)c1C(=O)OC
[1]
  composite z-score: -0.151
[2]
  composite z-score: 0.874
[3]
  composite z-score: -0.043
[4]
  composite z-score: 0.66
[5]
  composite z-score: 0.193
[6]
  composite z-score: 0.692
[7]
  composite z-score: 1.09
[8]
  z-score: 0.0938 (inactive)
[9]
  composite z-score: -0.201
[10]
  composite z-score: -0.261
[11]
  composite z-score: 1.09
[12]
  z-score: -0.177 (inactive)
[13]
  z-score: -1.26 (inactive)
[14]
  z-score: -0.164 (inactive)
[15]
  composite z-score: 1.47
[16]
  z-score: 2.3 (inactive)
[17]
  composite z-score: -0.0617
[18]
  composite z-score: 0.209
[19]
  composite z-score: 0.149
[20]
  composite z-score: 0.19

## COC(=O)[C@@]1(Cc2ccc(OC)cc2)[C@H]2c3cc(C(=O)N(C)C)n(CCc4ccc(OC)c(Br)c4)c3C[C@H]2CN1C(=O)c1ccccc1
[1]
  composite z-score: 1.53
[2]
  composite z-score: 0.323
[3]
  composite z-score: 0.544
[4]
  composite z-score: 1.03
[5]
  composite z-score: 1.66
[6]
  composite z-score: 1.77
[7]
  composite z-score: 1.34
[8]
  z-score: -0.151 (inactive)
[9]
  composite z-score: 1.95
[10]
  composite z-score: -0.0489
[11]
  composite z-score: 1.17
[12]
  z-score: 0.557 (inactive)
[13]
  z-score: 0.236 (inactive)
[14]
  z-score: 2.82 (inactive)
[15]
  composite z-score: 3.33
[16]
  z-score: -0.76 (inactive)
[17]
  composite z-score: 0.903
[18]
  composite z-score: -0.54
[19]
  composite z-score: 1.01
[20]
  composite z-score: 0.674

## COc1cc(CO)cc(I)c1O[C@H]1C=C(C(=O)NCCO)C[C@@H](NCCc2c[nH]c3ccccc23)[C@@H]1O
[1]
  composite z-score: 0.318
[2]
  composite z-score: 0.52
[3]
  composite z-score: 0.0019
[4]
  composite z-score: 1.01
[5]
  composite z-score: 0.832
[6]
  composite z-score: -0.0224
[7]
  composite z-score: 1.01
[8]
  z-score: -0.389 (inactive)
[9]
  composite z-score: 0.714
[10]
  composite z-score: -0.184
[11]
  composite z-score: 1.39
[12]
  z-score: 0.004 (inactive)
[13]
  z-score: -12.4 (active)
[14]
  z-score: -2.09 (inactive)
[15]
  composite z-score: 0.499
[16]
  z-score: 2.12 (inactive)
[17]
  composite z-score: 0.341
[18]
  composite z-score: 0.947
[19]
  composite z-score: 0.705
[20]
  composite z-score: 0.192

## CCC1=C2CN(Cc3ccccc3Br)[C@@H]([C@@H](O)Cc3ccccc3)C2C=CCC1 (stereo not given in full)
[1]
  composite z-score: -0.525
[2]
  composite z-score: -0.12
[3]
  composite z-score: -0.0858
[4]
  composite z-score: 0.528
[5]
  composite z-score: 0.814
[6]
  composite z-score: 0.421
[7]
  composite z-score: 0.817
[8]
  z-score: -1.83 (inactive)
[9]
  composite z-score: 0.788
[10]
  composite z-score: 0.0881
[11]
  composite z-score: 1.24
[12]
  z-score: -0.828 (inactive)
[13]
  z-score: -5.56 (inactive)
[14]
  z-score: -1.13 (inactive)
[15]
  composite z-score: 2.11
[16]
  z-score: 0.777 (inactive)
[17]
  composite z-score: -0.125
[18]
  composite z-score: 0.515
[19]
  composite z-score: 1.05
[20]
  composite z-score: -0.0981

## CO[C@H]1O[C@H](CO)[C@@H](OC(=O)Nc2ccc3c(c2)OCO3)[C@H](OC(=O)Nc2ccccc2)[C@@H]1OC(=O)Nc1ccccc1
[1]
  composite z-score: -0.214
[2]
  composite z-score: 0.215
[3]
  composite z-score: 0.0654
[4]
  composite z-score: 0.949
[5]
  composite z-score: -0.0622
[6]
  composite z-score: 1.27
[7]
  composite z-score: 1.29
[8]
  z-score: -1.6 (inactive)
[9]
  composite z-score: 0.188
[10]
  composite z-score: -0.0994
[11]
  composite z-score: 1.55
[12]
  z-score: 0.738 (inactive)
[13]
  z-score: 0.51 (inactive)
[14]
  z-score: 4.42 (inactive)
[15]
  composite z-score: 3.33
[16]
  z-score: -1.17 (inactive)
[17]
  composite z-score: -0.0798
[18]
  composite z-score: 1.02
[19]
  composite z-score: 0.915
[20]
  composite z-score: -0.144
